IDE exosite FP: displaces the probe from the exo-site of human IDE | P14735 | z-score at 20 µM | purified IDE, FL-6b probe fluorescence polarization; active compounds read low | actives 6.3% (n = 17,000) | AID 1259349;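 active = z-score of -3 or lower, meaning strong loss of probe binding signal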;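 also: His-tagged human IDE residues 42-1019 made in E. coli with 30 nM FL-6b probe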
Starred values were filed as active, the others as inactive. The entries come from a sample that favours hits as a whole.

Screening CC(C)CC#Cc1ccc([C@H]2[C@@H](CO)N3C(=O)CN(C(=O)NC(C)C)C[C@H]23)cc1 returned IDE exosite FP 3.
Screening CCCC#Cc1ccc([C@@H]2[C@H](CO)N3C(=O)CN(C(=O)Nc4ccccc4)C[C@@H]23)cc1 returned IDE exosite FP 1.1.
CCCC#Cc1ccc([C@H]2[C@H](CO)N3CCCCN(S(=O)(=O)c4ccccc4C)C[C@@H]23)cc1 was read as IDE exosite FP 5.7.
`CCCNC(=O)N1CC(=O)N2[C@H](CO)[C@@H](c3ccc(C#Cc4cccc(F)c4)cc3)[C@@H]2C1` gave IDE exosite FP -6.4*.
Screening C[C@H](CO)N1C[C@H](C)[C@@H](CN(C)S(=O)(=O)c2ccccc2F)Oc2ncc(/C=C/c3ccccc3)cc2C1=O returned IDE exosite FP 0.42.
`O=C(Cc1ccccc1)N1CC(=O)N2[C@@H](CO)[C@H](c3ccc(-c4cccc(F)c4)cc3)[C@@H]2C1` gave IDE exosite FP -2.4.
CO[C@H](CN(C)S(=O)(=O)c1ccc(C)cc1)[C@H](C)CN(C(=O)Nc1ccccc1F)[C@@H](C)CO was read as IDE exosite FP -0.097.
For C[C@@H]1CN([C@H](C)CO)C(=O)c2cc(NS(=O)(=O)c3cn(C)cn3)ccc2O[C@H]1CN(C)S(=O)(=O)c1ccc(F)cc1 the results were IDE exosite FP -4.5*.
Screening C/C=C/c1ccccc1[C@@H]1[C@@H](C#N)N(C(=O)CN2CCOCC2)[C@@H]1CO returned IDE exosite FP 0.38.
`CN(C)C(=O)c1cccc(-c2ccc([C@@H]3[C@H]4CN(C(=O)CC5CC5)CC(=O)N4[C@H]3CO)cc2)c1` gave IDE exosite FP 3.2.
CCCNC(=O)Nc1ccc2c(c1)C(=O)N(C)[C@H]1CC[C@H](CC(=O)Nc3cc(F)ccc3F)O[C@@H]1CO2 was read as IDE exosite FP 0.59.
`O=C1CN(Cc2ccc(F)cc2)C[C@@H]2[C@@H](c3ccc(-c4ccccc4F)cc3)[C@@H](CO)N12` gave IDE exosite FP -2.5.
COc1ccccc1NC(=O)N1CC(=O)N2[C@H](CO)[C@@H](c3ccc(C#CC4CC4)cc3)[C@H]2C1 was read as IDE exosite FP -0.36.
CC(C)NC(=O)N(C)C[C@H]1Oc2ccc(NC(=O)Cc3ccccc3)cc2CC(=O)N([C@H](C)CO)C[C@@H]1C was read as IDE exosite FP 1.3.
`C[C@@H]1CN([C@@H](C)CO)C(=O)CCCn2nncc2CO[C@@H]1CN(C)Cc1ccc2c(c1)OCCN2C` gave IDE exosite FP -0.0061.
`CCC(=O)NC[C@H]1[C@@H](c2ccc(-c3cccc(F)c3)cc2)[C@@H](CO)N1C(=O)CC` gave IDE exosite FP 1.5.
COCC(=O)N1[C@@H](C#N)[C@@H](c2ccccc2-c2ccccc2F)[C@@H]1CO was read as IDE exosite FP 0.23.
CCS(=O)(=O)Nc1ccc2c(c1)C(=O)N(C)[C@@H]1CC[C@@H](CC(=O)NCc3ccccc3F)O[C@@H]1CO2 was read as IDE exosite FP -0.83.
Screening CCS(=O)(=O)N1CC2(CN(CC3CCOCC3)[C@H](CO)c3c2c2ccc(OC)cc2n3C)C1 returned IDE exosite FP -2.6.
For OC[C@H]1[C@@H](c2ccc(C#Cc3ccccc3F)cc2)[C@@H]2CN(Cc3cncnc3)CCCCN12 the results were IDE exosite FP -15*.
Screening COc1cccc(C(=O)Nc2ccc3c(c2)C(=O)N(C)[C@H]2CC[C@@H](CC(=O)N[C@@H](C)c4ccccc4)O[C@H]2CO3)c1 returned IDE exosite FP -3.3*.
`COc1ccc(-c2ccc([C@@H]3[C@@H](CO)N4CCCCN(C(=O)c5ccc6c(c5)OCO6)C[C@@H]34)cc2)cc1` gave IDE exosite FP 4.8.
CCC(=O)N1CCCCN2[C@@H](CO)[C@@H](c3ccc(C#CCOC)cc3)[C@@H]2C1 was read as IDE exosite FP 2.5.
`COc1ccc2c3c(n(C)c2c1)[C@H](CO)N(Cc1ccncc1)CC31CN(C(=O)Nc2cccc(F)c2)C1` gave IDE exosite FP 0.68.
`CS(=O)(=O)N1CC(=O)N2[C@H](C1)[C@H](c1ccc(C#CCc3ccccc3)cc1)[C@@H]2CO` gave IDE exosite FP -3.4*.
For COc1ccccc1-c1cnc2c(c1)C(=O)N([C@H](C)CO)C[C@@H](C)[C@H](CN(C)C(=O)CC1CC1)O2 the results were IDE exosite FP -1.2.
Screening COCC#Cc1ccc([C@H]2[C@H](CO)N3C(=O)CN(C(=O)c4cccnc4)C[C@@H]23)cc1 returned IDE exosite FP 5.4.
CCCNC(=O)N1C[C@@H](C)[C@@H](OC)CN(C)C(=O)c2ccc(NC(=O)CC)cc2OC[C@H]1C was read as IDE exosite FP -1.1.
Screening O=C(C1CCOCC1)N1CC(=O)N2[C@H](CO)[C@H](c3ccc(Br)cc3)[C@@H]2C1 returned IDE exosite FP -0.28.
Screening O=C1CN(S(=O)(=O)c2ccccc2)C[C@H]2[C@@H](c3ccc(C#CCc4ccccc4)cc3)[C@H](CO)N12 returned IDE exosite FP 4.5.
`COCC(=O)N1CCCCN2[C@H](C1)[C@H](c1ccc(C#Cc3ccc(OC)cc3)cc1)[C@@H]2CO` gave IDE exosite FP 1.8.
`O=C(c1ccc(F)cc1)N1CC(=O)N2[C@H](CO)[C@@H](c3ccc(-c4ccccc4F)cc3)[C@H]2C1` gave IDE exosite FP 0.69.

Bioassay records deposited in PubChem by Broad Institute.
